Measured values: PubChem BioAssay AID588405 (Sanford-Burnham Center for Chemical Genomics, 2011)
The campaign covered roughly 360,000 compounds. About 6,200 (1.7%) were called active.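 The calls were made as follows: active = inhibition of at least 50% at 20 µM; inactive = the rest.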 The sample as a whole holds a higher share of actives than the screen did.

assay: Peg3 promoter-driven luciferase inhibitors, primary screen, cell-based, HeLa, luciferase luminescence (AID 588405); details: HeLa PEG-Prom luciferase reporter, overnight, at 20 µM, active compounds read high

inhibition, inactive:
O=S(=O)(Nc1cccc(-n2cnnn2)c1)c1cnc(Cl)c(Cl)c1 3.56%
CN(Cc1ccc(F)cc1)C(=O)CN1C(=O)c2ccccc2S1(=O)=O 1.25%
CCCCN1CC(N2CCN(Cc3cccc(C)c3)CC2)CS1(=O)=O (stereo not drawn) -1.8%
COc1cc(Cl)c(C)cc1NC(=O)CSc1nnc(-c2ccco2)n1CC(C)C 12.4%
CCCC/C=C/c1cccc2nncn12 2.91%
COCCNc1ncnc2c1ncn2[C@H]1CN(CCN2CCOCC2)C[C@@H](CO)O1 0.57%
O=C1c2ccccc2C(c2nc3ccccc3[nH]2)N1c1ccccc1 (stereo not drawn) 2.93%
Cc1onc(NC(=O)c2ccc([N+](=O)[O-])o2)c1Br 14.7%
COc1ccc(-c2ccc(C(=O)NC(C)C)c3occc23)c(C)c1 -11.5%
CC(=O)N(CN1C(=O)C2CC=CCC2C1=O)c1cccc(Cl)c1 (stereo not drawn) 12%
CC1CC(C)CN(CC(=O)N2c3ccccc3CCc3ccccc32)C1 (stereo not drawn) 9.54%
CCCNC(=O)C1(C)CCCN(Cc2c(C)nn(-c3ccccc3)c2C)C1 (stereo not drawn) 5.49%
CC(=O)NN=C(C)c1ccc(NC(=O)C2CC2)cc1 -1.94%
COc1cc(C(O)c2nc(-c3cccc(C(=O)O)c3)cs2)ccc1F (stereo not drawn) -37.1%
O=C(Cc1ccc(NC(=O)C2CCCN(C(=O)CCc3ccccc3)C2)cc1)Nc1ccc(C(=O)N2CCOCC2)cc1 (stereo not drawn) -12.9%
NCCCCC(C(=O)O)N(C(=O)OCc1ccccc1)C(=O)OCc1ccccc1 (stereo not drawn) 5.74%
O=C(NCc1ccccc1Cl)c1csc([C@@H]2O[C@H](CO)[C@@H](O)[C@H]2O)n1 9.43%
Cc1ccc2cc(/C=N/Nc3ccc(C(=O)O)cc3)c(Cl)nc2c1 -255%
O=C(Nc1cnn(Cc2ccc(Cl)cc2)c1)C1CCCC1 -29.5%
COc1ccc(-c2ccc(OC(=O)NC3CCS(=O)(=O)C3)cc2)cc1 (stereo not drawn) -160%
O=C(NC(c1ccc(-c2ccccc2)cc1)c1cnccn1)C1CCN(CCOc2ccc(Cl)cc2Cl)CC1 (stereo not drawn) 37.4%
COc1ccc(NC(=O)N(C)C[C@@H]2OCc3cn(nn3)CCCC(=O)N([C@H](C)CO)C[C@H]2C)c(OC)c1 -5.47%
CC(=O)C1=CCC(c2ccccc2)N(S(=O)(=O)c2ccc(C)cc2)C1 (stereo not drawn) 7.17%
Cc1cc(C)n2nc(C(=O)OC(C)C(=O)c3cc(C)c(C)cc3C)nc2n1 (stereo not drawn) -10.9%
COc1ccc(CCn2ccc(O)c(Cc3ccc(Cl)cc3Cl)c2=O)cc1OC 6.97%
COc1ccccc1-n1nnnc1SCC(=O)NC(=O)Cc1ccccc1 3.09%
COC(=O)CNC(c1ccccc1Cl)c1cc(Br)ccc1NC(=O)CCN1CCOCC1 (stereo not drawn) 20.5%
O=C(NCCO)c1cccc(-c2cccc3nccn23)c1 -16.2%
CCOc1ccc2[nH]c(=O)c(CN(CCCO)S(=O)(=O)c3ccc(F)cc3)cc2c1 12.7%
CCCn1c2ccccc2c2cnn(CC(=O)NCCCN3CCCCC3CC)c(=O)c21 (stereo not drawn) 17.1%
COc1ccc(OC)c(S(=O)(=O)N2CCCC(C(=O)NCCc3ccccc3)C2)c1 (stereo not drawn) 5.79%
CCN(CC)C(=O)C1CCCN(Cc2cccc(Cl)c2)C1 (stereo not drawn) 3.55%
Cc1cc(C(=O)N2CCCC2(C)C(=O)O)c(C)o1 (stereo not drawn) -4.99%
CC[C@]12c3[nH]c4ccc(Cl)cc4c3CCN1C(=O)[C@@H](CC(=O)NCCN1CCOCC1)C[C@@H]2C(=O)N1CCN(C(=O)C2CC2)CC1 -0.39%
Cc1noc(C)c1C(=O)N1CCC1(C)C(=O)NS(=O)(=O)c1ccc(C#N)cc1 (stereo not drawn) -15.2%
Cc1cccc(C)c1NC(=O)CN1CCN(c2ccc(F)cc2)CC1 5.77%
CCCCn1c(N)c(N2CCOCC2)c(=O)n(CC(=O)NCCc2ccccc2)c1=O 2.61%
O=C1N[C@@H](c2ccccc2)COC(=O)[C@H](Cc2ccc(F)cc2)C/C=C\C[C@@H]1CC(=O)N(CCO)Cc1ccccc1 24.9%
COC(=O)c1ccc(COc2ccc(/C=C/C(=O)c3ccc(OC)c(CSCC(=O)O)c3)cc2OC)cc1 -5.11%

inhibition, active:
COc1cc(/C=C/c2ccc(/C=C/c3cc(OC)c(OC)c(OC)c3)cc2)cc(OC)c1OC 61.8%
Cc1cccc(NC(=O)c2ccc([N+](=O)[O-])o2)c1 65.2%
CN(CCO)c1ccc(/C=N/Nc2nncc3ccccc23)cc1 63.9%
COc1ccccc1-n1nnnc1S(=O)(=O)Cc1ccc(Cl)cc1 108%
CN1CCN(C2Cc3ccc(Cl)cc3Sc3ccc(F)cc32)CC1 (stereo not drawn) 76%
CN(C)CCCN(C(=O)c1ccc(S(=O)(=O)N2CCCCCC2)cc1)c1nc2ccc(Br)cc2s1 57.8%
NS(=O)(=O)c1ccc(N=Nc2c(O)[nH]c3ccc(Br)cc23)cc1 98.7%
Cc1ccc(C(=O)N/C(=C/c2ccc(-c3cccc([N+](=O)[O-])c3)o2)C(=O)NCCCN(C)C)cc1 103%
Cc1ccc(C(NC(=O)C2CCN(CCOc3ccc(Cl)cc3Cl)CC2)c2ccccn2)cc1 (stereo not drawn) 106%
